Data reported in PubChem BioAssay (NCI).
The panel holds about 83,000 compounds, 20% with a hit somewhere; the sample as a whole holds those more often.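 Cells were grown in 96-well plates and exposed to the test compound at a single concentration for 48 hours; results are reported as percent growth, with values below 10 considered active.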 Values without a mark were called inactive.

System: HL-60(TB) leukemia
Experiment: NCI-60 one-dose screen, 48 h (100 = growth as untreated, 0 = no growth, -100 = all killed)
Details: 10 µM unless noted

Compound | growth [%]
C=C1CC[C@H]2[C@@](C)(CCC3OC(c4ccc(OCc5cn(C6CC(OC(C)=O)C(OC(C)=O)C(COC(C)=O)O6)nn5)cc4)OC[C@]32C)[C@@H]1/C=C/C1=CCOC1=O (some centres not stated) | 56.2
COc1ccc([C@H]2c3[nH]c4ccccc4c3C[C@@H]3C(=O)N(C4CCN(Cc5ccccc5)CC4)CC(=O)N23)c(OC)c1 | 50.7
CCOC(=O)c1cnc2c(-c3ccc(Cl)c(Cl)c3)cnn2c1 | 59.5
C#CCN(C)CCCOc1ccc(NC(=O)CCCCCCC(=O)NO)cc1Cl | 12.1
CC1(C)NCCC[C@]2(C)[C@H]3C/C(=N\O)C4[C@@H]5C[C@@](C)(CO)CC[C@]5(C)CC[C@@]4(C)[C@]3(C)CC[C@@H]12 (some centres not stated) | 68.9
O=C(N/N=C/c1cc2ccccc2nc1Cl)c1cc(-c2nc3ccccc3[nH]2)nc2ccccc12 | 92
Cn1c(SCC(=O)c2cccs2)nc2ccccc2c1=O | 91.8
NS(=O)(=O)c1ccc(Nc2nc(N/N=C/c3c[nH]c4ccccc34)nc(Nc3ccccc3)n2)cc1 | 34.4
Cc1ccc(OCc2occc2C(=O)N2CCOCC2)cc1 | 107
CC(C)(C)n1nnnc1C(Nc1cccc2c1OCO2)c1cc2cccc3ccc4cccc1c4c32 (configuration not stated) | 85.2
O=C(Nc1ccc(Cl)c(C(F)(F)F)c1)Nc1ccc2c(ccn2C(=O)c2cccc(F)c2)c1 | 24.7
Cn1ccnc1C(=O)/C=C/c1ccc(C(=O)Nc2ccc(NC(=O)CCNC(=O)c3csc(Br)n3)cc2)cc1 | 41
